# Experimental data from PubChem BioAssay (NCATS).
# Results filed as inconclusive are left out. Entries that show only a call come without a potency. Values without a mark were called inactive. Activity calls are given as the source filed them. Calls come from the whole dose curve; as a rule, active = well fitted cell-killing curve with a large enough effect; inconclusive = small, poorly fitted or top-dose-only effect, or effect the other way; inactive = flat fitted curve, though single readings scatter.
# What was measured:
# Test in all cases: Primary qHTS to identify gynecologic anti-cancer compounds using libraries of approved drugs and bioactive compounds (AID 1345084); note: nearly all actives have a fitted effect of over 55% in size
# C33A = settings: Gynecologic cancer cell panel viability, ATPlite luminescence, 48 h; series mostly up to 57.5 µM
# How it was run: (§1)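 Measured: luminescence after ATPlite addition (15 min, RT). Exposure: 48 h, 37 C, 5% CO2.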
# CAOV3 = settings: Gynecologic cancer cell panel viability, ATPlite luminescence, 48 h; series mostly up to 57.5 µM
# How it was run: as §1
# CASKI = settings: Gynecologic cancer cell panel viability, ATPlite luminescence, 48 h; series mostly up to 57.5 µM
# How it was run: as §1
# Es-2 = settings: Gynecologic cancer cell panel viability, ATPlite luminescence, 48 h; series mostly up to 57.5 µM
# How it was run: as §1
# HeLa = settings: Gynecologic cancer cell panel viability, ATPlite luminescence, 48 h; series mostly up to 57.5 µM
# How it was run: as §1
# Hek293T = settings: Gynecologic cancer cell panel viability, ATPlite luminescence, 48 h, control line for the selectivity index; series mostly up to 57.5 µM
# How it was run: as §1
# Potency is the fitted concentration of half-maximal effect.
SMILES,Potency (C33A),Potency (CAOV3),Potency (CASKI),Potency (Es-2),Potency (HeLa),Potency (Hek293T),"activity change, negative = cytotoxicity (C33A)","activity change, negative = cytotoxicity (CAOV3)","activity change, negative = cytotoxicity (CASKI)","activity change, negative = cytotoxicity (Es-2)","activity change, negative = cytotoxicity (HeLa)","activity change, negative = cytotoxicity (Hek293T)"
CC(C)S(=O)(=O)NC[C@H](C)c1ccc(NC(=O)c2cc(F)cc(F)c2)cc1,inactive,inactive,inactive,inactive,inactive,inactive,,,,,,
COC(=O)C1=CO[C@@H](O[C@@H]2O[C@H](CO)[C@@H](O)[C@H](O)[C@H]2O)[C@H]2[C@@H]1CC(OC)O[C@@H]2C (some centres not stated),inactive,inactive,inactive,inactive,inactive,inactive,,,,,,
CCC(=O)O[C@H]1C(C)(C)[C@H]([C@@H](O)C(=O)OC)[C@]2(C)C(=O)[C@@]1(O)[C@H]1O[C@]13C1CC(=O)O[C@@H](c4ccoc4)[C@]1(C)CCC32 (some centres not stated),inactive,inactive,inactive,inactive,inactive,inactive,,,,,,
O=C(Nc1ccn[nH]1)c1c(F)cccc1F,inactive,inactive,inactive,inactive,inactive,inactive,,,,,,
COc1ccc(/C=C\C(=O)O)c(O[C@@H]2O[C@H](CO)[C@@H](O)[C@H](O)[C@H]2O)c1,inactive,inactive,inactive,inactive,inactive,inactive,,,,,,
CN(CCc1ccc(Nc2ncc(-c3cccnc3)s2)cc1)Cc1ccccc1,inactive,inactive,inactive,inactive,inactive,inactive,,,,,,
Nc1ncnc2c1nc(N)n2[C@@H]1O[C@H](CO)[C@@H](O)[C@H]1O,3.55 µM (active),1.26 µM (active),3.16 µM (active),3.16 µM (active),5.01 µM (active),7.94 µM (active),,,,,,
CC(C)C(C#N)O[C@@H]1O[C@H](CO[C@@H]2O[C@@H](C)[C@H](O)[C@@H](O)[C@H]2O)[C@@H](O)[C@H](O)[C@H]1O (some centres not stated),inactive,inactive,inactive,inactive,inactive,inactive,,,,,,
C[C@@H]1O[C@@H](O[C@@H]2[C@@H](O)[C@@H](O[C@]3(CO)O[C@H](CO)[C@@H](O)[C@@H]3OC(=O)/C=C/c3ccc(O)cc3)O[C@H](CO)[C@H]2OC(=O)/C=C/c2ccc(O)cc2)[C@H](O)[C@H](O)[C@H]1O[C@@H]1O[C@@H](C)[C@H](O[C@@H]2OC[C@](O)(CO)[C@H]2O)[C@@H](O)[C@H]1O,,,,,,,8.98% [at 11.6 µM],0.132% [at 11.6 µM],12.2% [at 11.6 µM],-1.87% [at 11.6 µM],10.7% [at 11.6 µM],-1.85% [at 11.6 µM]
OCc1ccc(O[C@@H]2O[C@H](CO)[C@@H](O)[C@H](O)[C@H]2O)cc1,inactive,inactive,inactive,inactive,inactive,inactive,,,,,,
CCOc1ccc(NC(=S)N2CCC(C(O)(c3ccccc3)c3ccccc3)CC2)cc1,inactive,inactive,inactive,inactive,inactive,inactive,,,,,,
COCCOc1cnc2ccn([C@H](C)c3nnc4c(F)cc(-c5cnn(C)c5)cn34)c(=O)c2c1,inactive,inactive,inactive,inactive,inactive,inactive,,,,,,
CC(O)/C=C/C1C(C)C(O[C@@H]2O[C@H](CO)[C@@H](O)[C@H](O)[C@H]2O)C(O)CC1(C)C (some centres not stated),inactive,inactive,inactive,inactive,inactive,inactive,,,,,,
C=C[C@@](C)(O)CC/C=C(\C)C(=O)O[C@@H]1[C@@H]2O[C@]2(C)[C@H]2[C@H](O[C@@H]3O[C@H](CO)[C@@H](O)[C@H](O)[C@H]3O)OC=C[C@@]12O,inactive,inactive,inactive,inactive,inactive,inactive,,,,,,
C[C@H](NC(=O)CCc1nc2ccccc2c(=O)[nH]1)c1ccccc1,inactive,inactive,inactive,inactive,inactive,inactive,,,,,,
O=C1CCC=CC1(O)C(=O)OCc1ccccc1O[C@@H]1O[C@H](CO)[C@@H](O)[C@H](O)[C@H]1O (some centres not stated),inactive,inactive,inactive,inactive,inactive,inactive,,,,,,
Cc1cc(C)nc(NS(=O)(=O)c2ccc(NC(=S)NC(=O)COc3ccc(Br)cc3Cl)cc2)n1,inactive,inactive,inactive,inactive,inactive,inactive,,,,,,
COc1ccc(-c2ccc(-c3cn(C(=O)N4CCCCC4c4ccccc4)nn3)cc2)cc1 (configuration not stated),inactive,inactive,inactive,inactive,inactive,inactive,,,,,,
CC1(C=O)CC[C@]2(C(=O)O[C@@H]3O[C@H](CO)[C@@H](O)[C@H](O)[C@H]3O)CC[C@]3(C)C(=CCC4[C@@]5(C)C[C@H](O)[C@H](O[C@@H]6OC[C@@H](O)[C@H](O)[C@H]6O)[C@@](C)(CO)C5CC[C@]43C)C2C1 (some centres not stated),,,,,,,-2.32% [at 11.6 µM],-2.27% [at 11.6 µM],0.835% [at 11.6 µM],-7.22% [at 11.6 µM],-5.1% [at 11.6 µM],-2.72% [at 11.6 µM]
CC1(C)CC[C@]2(C(=O)O[C@@H]3O[C@H](CO)[C@@H](O)[C@H](O)[C@H]3O)CC[C@]3(C)C(=CCC4[C@@]5(C)C[C@@H](O)[C@H](O)[C@](C)(C=O)C5CC[C@]43C)[C@@H]2[C@@H]1O (some centres not stated),inactive,inactive,inactive,inactive,inactive,inactive,,,,,,
C=C[C@H]1CN2CC[C@H]1C[C@@H]2C(O)c1ccnc2ccc(OC)cc12 (some centres not stated),inactive,inactive,inactive,inactive,inactive,inactive,,,,,,

SMILES,Potency (C33A),Potency (CAOV3),Potency (CASKI),Potency (Es-2),Potency (HeLa),Potency (Hek293T),"activity change, negative = cytotoxicity (C33A)","activity change, negative = cytotoxicity (CAOV3)","activity change, negative = cytotoxicity (CASKI)","activity change, negative = cytotoxicity (Es-2)","activity change, negative = cytotoxicity (HeLa)","activity change, negative = cytotoxicity (Hek293T)"
CCCn1c(=O)c2[nH]c(-c3ccc(OCC(=O)O)cc3)nc2n(CCC)c1=O,inactive,inactive,inactive,inactive,inactive,inactive,,,,,,
C=C1C[C@]23C[C@H]1CC[C@H]2[C@@]1(C)CCC[C@@]2(C)C(=O)O[C@@H]([C@@H]3O)[C@@H]12,inactive,inactive,inactive,inactive,inactive,inactive,,,,,,
COC(=O)[C@@H](O)[C@H]1[C@@]2(C)CC3(O)[C@@H](C(=O)[C@H]2O)[C@]24O[C@]25CC(=O)O[C@@H](c2ccoc2)[C@]5(C)CCC4[C@]13C (some centres not stated),inactive,inactive,inactive,inactive,inactive,inactive,,,,,,
CC(=O)N[C@@H](CCCCN)C(=O)N(C)[C@@H](CC(C)C)C(=O)N[C@H](C(=O)N(C)[C@@H](Cc1ccccc1)C(=O)N[C@H](Cc1ccccc1)C(N)=O)C(C)C,,,,,,,18.7% [at 6.55 µM],6.22% [at 6.55 µM],2.04% [at 6.55 µM],-0.643% [at 6.55 µM],16.5% [at 6.55 µM],8.12% [at 6.55 µM]
C=CC(C)(O)CC[C@H]1C(=C)CCC2[C@](C)(C(=O)O)CCC[C@@]21C (some centres not stated),inactive,inactive,inactive,inactive,inactive,inactive,,,,,,
CC1(C)C=CN2C(=O)C3=CCCN3C(=O)[C@@H]2C[C@@]12Nc1ccccc1C2=O,inactive,inactive,inactive,inactive,inactive,inactive,,,,,,
COC1CC(O[C@H]2CC[C@@]3(C)C(=CC[C@]4(O)C3[C@H](OC(C)=O)[C@@H](OC(=O)c3ccccc3)[C@]3(C)[C@@H](C(C)=O)CC[C@@]34O)C2)OC(C)C1OC1CC(OC)C(OC2CC(OC)C(OC3OC(C)C(OC4OC(CO)C(O)C(O)C4O)C(OC)C3O)C(C)O2)C(C)O1 (some centres not stated),,,,,,,-6.27% [at 6.55 µM],-1.71% [at 6.55 µM],-17.5% [at 6.55 µM],3.59% [at 6.55 µM],-1.12% [at 6.55 µM],-1.35% [at 6.55 µM]
O=C(NCC(O)CO)c1ccncc1Nc1ccc(I)cc1F (configuration not stated),inactive,inactive,inactive,2 µM (active),inactive,inactive,,,,,,
C=C1CCCC2(C)CC3(OC)OC(=O)C(C)=C3CC12 (configuration not stated),inactive,inactive,inactive,inactive,inactive,inactive,,,,,,
C=C[C@@H]1[C@H](O[C@@H]2O[C@H](CO)[C@@H](O)[C@H](O)[C@H]2O)OC=C(C(=O)O)[C@H]1CCOC(=O)/C=C/c1ccc(O)c(O)c1,inactive,inactive,inactive,inactive,inactive,inactive,,,,,,
OC[C@H]1O[C@@H](OCCc2ccc(O)cc2)[C@H](O[C@@H]2OC[C@](O)(CO)[C@H]2O)[C@@H](O)[C@@H]1O,inactive,inactive,inactive,inactive,inactive,inactive,,,,,,
CC12CCC3c4ccc(O)cc4CCC3C1CC(OC1OC(C(=O)O)C(O)C(O)C1O)C2O (configuration not stated),inactive,inactive,inactive,inactive,inactive,inactive,,,,,,
C=C1C[C@]23C[C@H]1CC[C@H]2[C@]1(C)CCC[C@@](C)(C(=O)O)[C@H]1[C@@H]3C(=O)O,inactive,inactive,inactive,inactive,inactive,inactive,,,,,,
CC(=O)OC1C(O)C2C(C)C3=CC(=O)OC3(O)CC2C2(C)CCCC(C)(CO)C12 (configuration not stated),inactive,inactive,inactive,inactive,inactive,inactive,,,,,,
O=C(OC[C@@]1(O)CO[C@@H](O[C@H]2[C@H](Oc3ccc(O)cc3)O[C@H](CO)[C@@H](O)[C@@H]2O)[C@@H]1O)c1ccc(O)cc1,inactive,inactive,inactive,inactive,inactive,inactive,,,,,,
CC(=O)c1c(O)cc(O[C@@H]2O[C@H](CO)[C@@H](O)[C@H](O)[C@H]2O)cc1O,inactive,inactive,inactive,inactive,inactive,inactive,,,,,,
O=C(O)Cc1cn(C2OCC(O)C(O)C2O[C@@H]2O[C@H](CO)[C@@H](O)[C@H](O)[C@H]2O)c2ccccc12 (some centres not stated),inactive,inactive,inactive,inactive,inactive,inactive,,,,,,
OC[C@H]1O[C@@H](O[C@H]2[C@H](OCCc3ccccc3)O[C@H](CO)[C@@H](O)[C@@H]2O)[C@H](O)[C@@H](O)[C@@H]1O,inactive,inactive,inactive,inactive,inactive,inactive,,,,,,
CC#CC(=O)N1CCC[C@H]1c1nc(-c2ccc(C(=O)Nc3ccccn3)cc2)c2c(N)nccn12,inactive,inactive,inactive,inactive,inactive,inactive,,,,,,
CC1OC(OC2C(O)C(OC3CCC4(C)C(CCC5(C)C4CC=C4C6CC(C)(COC7OC(CO)C(O)C(O)C7O)CC(O)C6(C)CCC45C)C3(C)C)OC(C(=O)O)C2O)C(O)C(O)C1OC1OCC(O)C(O)C1O (configuration not stated),,,,,,,5.66% [at 11.6 µM],-0.364% [at 11.6 µM],-2.68% [at 11.6 µM],8.83% [at 11.6 µM],12.4% [at 11.6 µM],11.9% [at 11.6 µM]
CC(=O)N[C@H]1[C@H](O[C@H]2CC[C@@]3(C)C(CC[C@]4(C)C3CC=C3[C@@H]5CC(C)(C)CC[C@]5(C(=O)OC5OCC(O)C(O)C5O)CC[C@]34C)C2(C)C)O[C@H](COC2OC(C)C(O)C(OC3OC(C)C(O)C(O)C3O)C2O)[C@@H](O)[C@@H]1O (some centres not stated),,,,,,,-0.0854% [at 11.6 µM],0.431% [at 11.6 µM],5.69% [at 11.6 µM],4.54% [at 11.6 µM],1.75% [at 11.6 µM],4.04% [at 11.6 µM]
